Measurements reported in PubChem BioAssay (NCI).
Values joined by “and” are separate entries in the source; they are usually repeats but may differ in a detail not shown here. Identical values can stand only once. About 83,000 compounds went through this panel and 20% of them were active in at least one assay; those are over-represented in the sample as a whole.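 Negative percent growth values reflect cell death: -40 means 40% of the cells present at the start died, and -100 means all died.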 Active and inactive are the calls of the source. How the source made its calls: active means growth percent below 10; inactive means the rest.

Experiments:
Test in all cases: NCI-60 one-dose screen, 48 h (100 = growth as untreated, 0 = no growth, -100 = all killed)
Details in all cases: 10 µM unless noted
T-47D breast = tested on: T-47D breast
BT-549 breast = tested on: BT-549 breast
MDA-MB-435 melanoma = tested on: MDA-MB-435 melanoma
SW-620 colon = tested on: SW-620 colon
MCF7 breast = tested on: MCF7 breast
HCT-116 colon = tested on: HCT-116 colon
HCC-2998 colon = tested on: HCC-2998 colon
KM12 colon = tested on: KM12 colon

Measured: growth

O=C1c2ccccc2C(c2ccccc2)C1c1ccccc1 (centres undefined)
inactive: T-47D breast 82.9% | BT-549 breast 131% | MDA-MB-435 melanoma 95.9% | SW-620 colon 90.1% | MCF7 breast 69.3% | HCT-116 colon 79.3% | HCC-2998 colon 95.4% | KM12 colon 95.1%

Nc1ccccc1SC(CC(=O)c1ccccc1)c1cccc([N+](=O)[O-])c1 (centres undefined)
14.1% (inactive) and 1.5% (active): SW-620 colon
active: HCT-116 colon -71.2% and -58.6%
inactive: T-47D breast 88.3% and 90% | BT-549 breast 103% and 88.9% | MDA-MB-435 melanoma 102% and 85.5% | MCF7 breast 19.3% and 19% | HCC-2998 colon 110% | KM12 colon 73.9%

Cc1cc(Cl)nc(Nc2ccccc2)n1
inactive: T-47D breast 90.4% | BT-549 breast 108% | MDA-MB-435 melanoma 98% | SW-620 colon 104% | MCF7 breast 93.7% | HCT-116 colon 93.1% | HCC-2998 colon 98.6% | KM12 colon 97.8%

Nc1ccc(Cl)c(S(=O)(=O)O)c1
inactive: T-47D breast 92.4% | BT-549 breast 96% | MDA-MB-435 melanoma 107% | SW-620 colon 99.1% | MCF7 breast 101% | HCT-116 colon 102% | HCC-2998 colon 110% | KM12 colon 103%

O=[N+]([O-])c1ccc(NC(c2ccccc2)c2ccc3cccnc3c2O)cc1 (centres undefined)
inactive: T-47D breast 37.2% | BT-549 breast 39% | MDA-MB-435 melanoma 32.8% | SW-620 colon 23.9% | MCF7 breast 17.3% | HCT-116 colon 28% | HCC-2998 colon 29.8% | KM12 colon 28%

O=[N+]([O-])c1cccc(N=Cc2ccccc2)c1
inactive: T-47D breast 103% | BT-549 breast 101% | MDA-MB-435 melanoma 109% | SW-620 colon 117% | MCF7 breast 102% | HCT-116 colon 103% | HCC-2998 colon 103% | KM12 colon 112%

Cc1onc(-c2c(F)cccc2Cl)c1-c1ncc(-c2ccc(Cl)cc2)o1
inactive: T-47D breast 73.9% and 35.8% | BT-549 breast 73.8% and 40.7% | MDA-MB-435 melanoma 46.8% and 37.7% | SW-620 colon 37.3% and 29.4% | MCF7 breast 61.9% and 20.5% | HCT-116 colon 27.1% and 16.6% | HCC-2998 colon 61.2% and 56.8% | KM12 colon 43.4% and 34.7%

CC(=O)c1cc2ccccc2o1
inactive: T-47D breast 100% | BT-549 breast 97.2% | MDA-MB-435 melanoma 109% | SW-620 colon 112% | MCF7 breast 95.6% | HCT-116 colon 100% | HCC-2998 colon 109% | KM12 colon 109%

OCCS
inactive: T-47D breast 92.8% | BT-549 breast 134% | MDA-MB-435 melanoma 105% | SW-620 colon 109% | MCF7 breast 94.1% | HCT-116 colon 103% | HCC-2998 colon 93.9% | KM12 colon 103%

C(=N\OCCc1ccccc1)/c1ccccn1
inactive: T-47D breast 114% | BT-549 breast 138% and 102% | MDA-MB-435 melanoma 109% and 106% | SW-620 colon 110% and 111% | MCF7 breast 92.9% and 105% | HCT-116 colon 112% and 102% | HCC-2998 colon 105% and 104% | KM12 colon 113% and 107%

CCC(C)NC(=O)c1ccccc1C (centres undefined)
inactive: T-47D breast 94.3% | BT-549 breast 99.4% | MDA-MB-435 melanoma 103% | SW-620 colon 92.4% | MCF7 breast 90.7% | HCT-116 colon 98.3% | HCC-2998 colon 96.7% | KM12 colon 101%

CCNCc1ccccc1
inactive: T-47D breast 98.3% | BT-549 breast 124% | MDA-MB-435 melanoma 110% | SW-620 colon 108% | MCF7 breast 98.7% | HCT-116 colon 97.6% | HCC-2998 colon 99.8% | KM12 colon 99.8%

CCC/C(=N/NC(N)=O)c1ccco1
inactive: T-47D breast 72.6% | BT-549 breast 97.4% | MDA-MB-435 melanoma 106% | SW-620 colon 102% | MCF7 breast 92.1% | HCT-116 colon 99.7% | HCC-2998 colon 104% | KM12 colon 103%
